Measurements as given in PubChem BioAssay AID1628 (Sanford-Burnham Center for Chemical Genomics, 2009).
Among all 190,000 compounds or so, about 930 (0.49%) were called active. The list shows a part of the results. Measured potencies and affinities stand elsewhere. Unmarked numbers belong to inactive results.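 The calls were made as follows: active = z-score of insulin promoter reporter brightness in nuclei below -3 at 5 µM, with at least 500 cells counted; inconclusive = wells with under 500 cells, flagged as toxic or sparse; inactive = the rest.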

Assay: insulin promoter down-regulators in MIN6 cells, imaging, high-content screening, mouse beta cells (AID 1628)
Conditions: MIN6 insulin promoter GFP reporter, at 5 µM, stronger effect = lower value

| Compound | z-score |
| --- | --- |
| O=C(O)c1ccn(COc2ccc(Br)cc2)n1 | 4.62 |
| Cc1nc2[nH]c(=O)c3c(n2n1)NC1=C(C(=O)CC(C)(C)C1)C3c1ccccc1 (stereo not drawn) | -4.42 (active) |
| COc1ccccc1OCC(O)Cn1c(=N)n(CCN2CCCCC2)c2ccccc21 (stereo not drawn) | -5.05 (active) |
| CC1(C)CC(=O)c2sc(NS(=O)(=O)Cc3ccccc3)nc2C1 | 1.07 |
| CC(=O)n1c(C=Nc2ccccc2)c(O)c2ccccc21 | 3.61 |
| O=C(Nc1ccc(C2CCCCC2)cc1)C1CCCN(c2ncccn2)C1 (stereo not drawn) | 3.77 |
| CCc1cc(C(=O)OC)c(NC(=O)CC2Sc3ccc(C(F)(F)F)cc3NC2=O)s1 (stereo not drawn) | 3.33 |
| C#CCn1c(=NC(=O)c2sc3ccccc3c2Cl)sc2cc(S(N)(=O)=O)ccc21 | -3.78 (active) |
| COc1ccc2nc(SCC(C)=O)c(C#N)cc2c1 | 8.23 |
| CCN(CC)C(=O)c1sc(NC(=O)c2ccncc2)c(C(=O)OC)c1C | -4.37 (active) |
| O=C1/C(=N\S(=O)(=O)c2cccs2)C([n+]2cccc(Cc3ccccc3)c2)=C([O-])c2ccccc21 | 6.82 |
| CSc1ccccc1C(=O)NC1CCCC1 | -5.87 (active) |
| CC(=O)Nc1ccc(N2CCc3c(C)c(C#N)c4nc5ccccc5n4c32)cc1 | 3.8 |
| Cc1cc(C(=O)CSc2nnnn2-c2ccccc2)c(C)n1CC1CCCO1 (stereo not drawn) | -1.4 |
| CCOc1cc(N(CC)CC)ccc1/C=C(/C#N)c1nc2ccccc2[nH]1 | 8.11 |
| CCOc1ccc(-c2nnn(CC(=O)c3ccc4c(c3)OCCO4)n2)cc1 | -0.23 |
| Cc1cc(C)nc(N(C#N)CC(=O)N2CCC(C(N)=O)CC2)n1 | 1.53 |
| CC1=NN(c2ccccc2)C(=O)C1/C=C1\NC(=S)NC1=O (stereo not drawn) | 3.53 |
| COc1ccc(C2/C=C\CN(S(=O)(=O)c3cccc4cccnc34)CC(=O)N2Cc2ccc(F)cc2)cc1 (stereo not drawn) | 7.49 |
| O=C(O)c1cc(-c2ccncc2)nc2ccc(F)cc12 | 3 |
| COc1ccccc1NS(=O)(=O)c1cc(NC(=O)c2ccc(=O)[nH]c2)ccc1N1CCOCC1 | -4.48 (active) |
| CC(C)(C)c1cc(C(=O)NCc2cccnc2)ccn1 | 4.34 |
| O=C(C1=C[C@H](C2CC2)C[C@H](OCCCCO)O1)N1CCN(Cc2ccccc2)CC1 | 3.72 |
| COCCn1c(CN2CCN(c3ccc(OC)cc3)CC2)nc2c1c(=O)n(C)c(=O)n2C | -7.6 (active) |
| CCOc1cc(/C=C/C(=O)Nc2ccc(C(=O)NCCN(CC)CC)cc2)ccc1OCC(C)C | -4.98 (active) |

| Compound | z-score |
| --- | --- |
| CCC(=O)c1cc(F)c(N2CCN(S(=O)(=O)c3ccc(C)cc3)CC2)cc1C | -4.01 (active) |
| NCCCC[C@@H]1NC(=O)[C@H](CCC(=O)O)NC(=O)c2cc([N+](=O)[O-])cc(I)c2NCC[C@@H](C(N)=O)NC1=O | -4.01 (active) |
| CCc1ccccc1NC(=S)N(CCN(C)C)C(C)c1ccccn1 (stereo not drawn) | -5.14 (active) |
| COc1cccc(/C=N/n2c(=O)[nH]c3ccccc32)c1OC | -4.61 (active) |
| CCOC(=O)c1c2c3c(c(Cl)ccc3[nH]c1=O)C(=O)c1ccccc1-2 | -3.28 (active) |
| Cc1ccccc1OCC(=O)OC1CCN(C)CC1 | 8.59 |
| CCC(C)(C)n1nnnc1C(c1cccc(C#N)c1)N1CCN(c2cccc(C)c2C)CC1 (stereo not drawn) | -3.1 (active) |
| c1ccc(-c2csc(-n3cnnn3)n2)cc1 | 3.13 |
| COc1ccc2cc(C(c3nnnn3C(C)(C)C)N3CCc4ccccc4C3)c(=O)[nH]c2c1 (stereo not drawn) | -5.1 (active) |
| COc1ccc(C(=O)/C=C/c2ccc(N(C)C)cc2)c(OC)c1 | 15.9 |
| COc1cc(OC)cc(-c2cc3nc4c(c(N5CCN(c6ncccn6)CC5)n3n2)CCCC4)c1 | -3.61 (active) |
| O=[N+]([O-])c1ccc(N/N=C/c2c[nH]c3ccccc23)cc1 | 3.11 |
| CC1CCN(C(=O)c2cc3nc(C4CC4)cc(C(F)(F)F)n3n2)CC1 | -0.53 |
| COc1ccc(CN(C(=O)c2ccc(-c3ccccc3)[nH]2)C(C(=O)NC(C)(C)C)c2ccncc2)cc1 (stereo not drawn) | 2.66 |
| CCOC(=O)c1cnn(-c2cc(C)nc3c(-c4ccccc4)cnn23)c1N | 3.62 |
| CNC(=O)c1ccc(-c2sc3nc(N4CCOCC4)c4c(c3c2N)CCCC4)o1 | -3.66 (active) |
| COc1ccc(C2C(C(C)=O)=C(C)N=c3s/c(=C\c4cc(C)n(C)c4C)c(=O)n32)c(OC)c1 (stereo not drawn) | 8.76 |
| C=CCNC(=O)/C(=C\c1ccc(Br)cc1)NC(=O)c1ccccc1OC | 3.42 |
| CC1CCCN(c2nc3c(c(=O)n(C)c(=O)n3C)n2CCSc2nc3ccccc3s2)C1 (stereo not drawn) | 3.19 |
| Cc1cc(OCC(=O)NCc2cccnc2)ccc1[N+](=O)[O-] | -4.17 (active) |
| COc1cc(/C=C/C(=O)c2ccccc2O)cc(OC)c1OC | -0.68 |
| C=CCn1c(=NC(=O)c2cc(-c3cccs3)nc3ccccc23)sc2cc(S(N)(=O)=O)ccc21 | 8.96 |
| Cc1c(-c2ccc(O)cc2)nc2nc(-c3ccccc3)c(-c3ccccc3)nn12 | 17.8 |
| Cc1sc2ncnc(NCCCn3ccnc3)c2c1C | -3.16 (active) |
| CCCS(=O)(=O)N1CCN(Cc2ccccc2[N+](=O)[O-])CC1 | -3.06 (active) |

| Compound | z-score |
| --- | --- |
| CCOc1ccc(-n2c(O)c(/C=N/Nc3nnc(C)c(=O)[nH]3)c3ccccc3c2=O)cc1 | -5.62 (active) |
| COc1cc(/C=N/NC(=S)Nc2cccc(Cl)c2C)ccc1OCC(=O)N1CC(C)OC(C)C1 (stereo not drawn) | -3.25 (active) |
| CC(C)NC(=O)NC(=O)COC(=O)c1cccc(S(=O)(=O)N2CCCCC2)c1 | 4.62 |
| CN(C)Cc1nc2ccccc2c(=O)n1Cc1nc(C(C)(C)C)cs1 | -4 (active) |
| CC(=O)c1cc(NC(=O)c2ccc(Cl)cc2)c(=O)oc1/C=C/N(C)C | 3.13 |
| COC(CNC(=O)CSCc1nc(-c2ccc(SC)cc2)oc1C)OC | 2.32 |
| CCc1ccc(NC(=S)Nc2ccc3cn[nH]c3c2)cc1 | -5.26 (active) |
| COC(=O)c1ccc(N2C(=O)CC(Sc3n[nH]c(C)n3)C2=O)cc1 (stereo not drawn) | 1.02 |
| CSc1nc2ccc(S(N)(=O)=O)cc2s1 | -4.36 (active) |
| COc1ccc2c(c1)C(=O)OC2CC(=O)O (stereo not drawn) | 0.37 |
| Cc1cc(C)n(-c2ccc(OCC(=O)O)nn2)n1 | 3.33 |
| COc1ccc(NC(=O)CCC(=O)OCc2ccc(Br)cc2)cc1 | -5.13 (active) |
| Nn1c(=O)[nH]c2ccccc2c1=O | -0.08 |
| O=C(N/N=C/c1cn(-c2ccccc2)nc1-c1ccccc1)c1ccco1 | -4.01 (active) |
| N#Cc1c(NC(=O)CCCN2C(=O)c3ccccc3C2=O)oc(-c2ccccc2)c1-c1ccccc1 | -0.48 |
| N#C/C(=C/c1ccc(N2CCOCC2)o1)c1ccc(Br)cc1 | 10 |
| CCO[C@@H]1OC(C(=O)Nc2ccccc2)=C[C@H](c2ccc(C(F)(F)F)cc2)[C@H]1CCCO | -3.04 (active) |
| CCN1CCN(C(=O)C2(NC(=O)Nc3cccc(F)c3)CCCCC2)CC1 | -4.67 (active) |
| CN(C)c1ccc(/C=C2\C(=N)N3C(=NC2=O)Sc2cc(S(C)(=O)=O)ccc23)cc1 | 3.93 |
| CC(C)N1CC=C2C(C#N)=C(N)C(C#N)(C#N)[C@H](c3ccoc3)[C@H]2C1 | 9.66 |
| COc1ccc(C(=O)Nc2cccnc2)cc1OC | 2.67 |
| COc1ccc(-c2n(Cc3ccccc3)c3ccccc3[n+]2Cc2ccccc2)cc1 | -8.43 (active) |
| O=C1S/C(=C/c2ccc(N3CCOCC3)o2)C(=O)N1Cc1ccc(F)cc1 | 11.4 |
| COC(=O)c1sccc1NC(=O)c1cc(OC)c(OC)c(OC)c1 | 3.71 |
| Cc1csc(SC(C)C(=O)NCC(=O)Nc2ccc(F)c(F)c2F)n1 (stereo not drawn) | 4.91 |

| Compound | z-score |
| --- | --- |
| CCCn1c(SCC(=O)NC2CCCCC2)nnc1-c1ccncc1 | 3.06 |
| Cc1cc(-c2cccs2)c2c(N)c(C(=O)c3ccc4c(c3)OCO4)sc2n1 | 4.7 |
| COC1OC(CO)C(O)C(O)C1O (stereo not drawn) | -0.58 |
| COc1ccc2nc(SCC(=O)Nc3ccc(S(=O)(=O)N4CCCC4)cc3)c(C#N)cc2c1 | 3.47 |
| NC(=S)n1[nH]c(-c2ccc([N+](=O)[O-])cc2)c(N=Nc2ccc(Cl)cc2)c1=O | -5.03 (active) |
| Cc1cc(C)cc(-n2c(=O)c3sccc3n(CC(=O)NCc3ccco3)c2=O)c1 | 4.64 |
| CCOc1ccc2c(c1)C(C)=CC(C)(C)N2S(=O)(=O)c1ccc(C)cc1 | -3.31 (active) |
| CCOC(=O)CC1C(=O)NCCN1c1nc2c(C)cccn2c(=O)c1/C=C1\SC(=S)N(C(C)CC)C1=O (stereo not drawn) | 9.72 |
| CCn1c(SCC(=O)Nc2cc(OC)c(OC)c(OC)c2)nnc1-c1cccs1 | -4.1 (active) |
| CCC(C)(C(=O)NC1CCCC1)N(C(=O)CNC(C)=O)c1ccccc1 (stereo not drawn) | 3.46 |
| COC(=O)c1ccc(NC(=O)CSc2nc3cccnc3n2C)cc1 | -4.12 (active) |
| CCC(C(=O)OCC(=O)Nc1cccc(S(=O)(=O)NC2=NCCCCC2)c1)c1ccccc1 (stereo not drawn) | 3.98 |
| CC(=O)Nc1ccc2nc(NC(=O)COc3cccc(C)c3)sc2c1 | 1.98 |
| Cn1cc(/C=C2\SC(=S)N(NC(=O)c3ccccc3)C2=O)c2ccccc21 | 6.71 |
| O=S(=O)(Cc1ccc(Cl)cc1)c1ccccc1-c1nnc(-c2ccccc2)o1 | 13.8 |
| O=C(Cn1ncn2c(cc3ccccc32)c1=O)NCc1ccco1 | 3.78 |
| COc1cc(Cl)c(C)cc1NC(=O)CN(C)Cc1cccc(OC)c1OC | 3.4 |
| Cc1cc(C)c(S(=O)(=O)c2ccccc2C)c(SCC(C)C)n1 | -3.18 (active) |
| CC1CC(C)(C)Nc2ccc(N=O)cc21 (stereo not drawn) | 4.12 |
| CN1CCN(C(=O)/C(=C\c2cccs2)NC(=O)c2cccs2)CC1 | 6.06 |
| CCOC(=O)N1CCC(N2CCN(S(=O)(=O)c3ccc4ccccc4c3)CC2)CC1 | -4.2 (active) |
| CCOc1cc(C)c(S(=O)(=O)Nc2ccc3cn[nH]c3c2)cc1C | 4.24 |
| Cc1oc2ncnc(N)c2c1C | 0.96 |
